# Assay results from the supplement of paper PMC8728848.
# About 410 targets per protein were measured; listed, in parts, are those with the strongest signals and a random draw of the rest.
# Legend:
# Test in all cases: glycan array binding signal (z-score within array); higher = stronger binding
# Conditions in all cases: glycan notation: IUPAC condensed, linker removed
# [1] = molecular target: Fuc(a1-2)Gal(b1-3)GlcNAc(b1-2)Man(a1-3)[Fuc(a1-2)Gal(b1-3)GlcNAc(b1-2)Man(a1-6)]Man(b1-4)GlcNAc(b1-4)GlcNAc
# Outline: (§1)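 From the Consortium for Functional Glycomics database, 3228 arrays were curated, keeping only those whose protein sequence was available. Binding is given as a within-array Z-score averaged across arrays sharing a protein sequence and across linkers. Negative Z-scores can be read as non-binding.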
# [2] = molecular target: Fuc(a1-2)Gal(b1-3)GlcNAc(b1-3)GalNAc
# Outline: as §1
# [3] = molecular target: Fuc(a1-2)Gal(b1-4)GlcNAc(b1-2)[Fuc(a1-2)Gal(b1-4)GlcNAc(b1-4)]Man(a1-3)[Fuc(a1-2)Gal(b1-4)GlcNAc(b1-2)Man(a1-6)]Man(b1-4)GlcNAc(b1-4)GlcNAc
# Outline: as §1
# [4] = molecular target: Fuc(a1-2)Gal(b1-4)GlcNAc(b1-3)Gal(b1-4)GlcNAc(b1-3)Gal(b1-4)GlcNAc
# Outline: as §1
# [5] = molecular target: Fuc(a1-2)[Gal(a1-3)]Gal(b1-4)GlcNAc(b1-3)[Fuc(a1-2)[Gal(a1-3)]Gal(b1-4)GlcNAc(b1-6)]GalNAc
# Outline: as §1
# [6] = molecular target: Fuc(a1-2)[Gal(a1-3)]Gal(b1-4)[Fuc(a1-3)]GlcNAc
# Outline: as §1
# [7] = molecular target: Fuc(a1-2)[GalNAc(a1-3)]Gal(b1-4)GlcNAc(b1-2)Man(a1-3)[Fuc(a1-2)[GalNAc(a1-3)]Gal(b1-4)GlcNAc(b1-2)Man(a1-6)]Man(b1-4)GlcNAc(b1-4)GlcNAc
# Outline: as §1
# [8] = molecular target: Fuc(a1-3)[Gal(b1-4)]Glc6S
# Outline: as §1
# [9] = molecular target: Fuc(a1-3)[Gal(b1-4)]GlcNAc(b1-3)GalNAc
# Outline: as §1
# Fuc(a1-4)GlcNAc = molecular target: Fuc(a1-4)GlcNAc
# Outline: as §1
# Gal(a1-3)Gal(b1-3)GlcNAc = molecular target: Gal(a1-3)Gal(b1-3)GlcNAc
# Outline: as §1
# [10] = molecular target: Gal(a1-3)Gal(b1-4)[Fuc(a1-3)]GlcNAc
# Outline: as §1
# [11] = molecular target: Gal(b1-3)GalNAc(a1-3)[Fuc(a1-2)]Gal(b1-4)GlcNAc
# Outline: as §1
# [12] = molecular target: Gal(b1-3)GlcNAc(b1-2)Man(a1-3)[GlcNAc(b1-4)][Gal(b1-3)GlcNAc(b1-2)Man(a1-6)]Man(b1-4)GlcNAc(b1-4)GlcNAc
# Outline: as §1
# [13] = molecular target: Gal(b1-3)GlcNAc(b1-2)[Gal(b1-3)GlcNAc(b1-6)]Man(a1-6)[Gal(b1-3)GlcNAc(b1-2)Man(a1-3)]Man(b1-4)GlcNAc(b1-4)GlcNAc
# Outline: as §1
# [14] = molecular target: Gal(b1-3)GlcNAc(b1-3)Gal(b1-3)GlcNAc
# Outline: as §1
# [15] = molecular target: Gal(b1-3)GlcNAc(b1-3)Gal(b1-4)GlcNAc(b1-3)Gal(b1-4)GlcNAc(b1-2)[Gal(b1-3)GlcNAc(b1-3)Gal(b1-4)GlcNAc(b1-3)Gal(b1-4)GlcNAc(b1-6)]Man(a1-6)[Gal(b1-3)GlcNAc(b1-3)Gal(b1-4)GlcNAc(b1-3)Gal(b1-4)GlcNAc(b1-2)Man(a1-3)]Man(b1-4)GlcNAc(b1-4)[Fuc(a1-6)]GlcNAc
# Outline: as §1
# [16] = molecular target: Gal(b1-4)GlcNAc(b1-2)Man(a1-3)[Gal(b1-4)GlcNAc(b1-2)Man(a1-6)]Man(b1-4)GlcNAc(b1-4)GlcNAc
# Outline: as §1
# [17] = molecular target: Gal(b1-4)GlcNAc(b1-3)Gal(b1-4)GlcNAc(b1-3)Gal(b1-4)GlcNAc(b1-2)Man(a1-3)[Gal(b1-4)GlcNAc(b1-3)Gal(b1-4)GlcNAc(b1-3)Gal(b1-4)GlcNAc(b1-2)Man(a1-6)]Man(b1-4)GlcNAc(b1-4)GlcNAc
# Outline: as §1
# [18] = molecular target: Gal(b1-4)GlcNAc(b1-3)Gal(b1-4)GlcNAc(b1-3)Gal(b1-4)GlcNAc(b1-3)Gal(b1-4)GlcNAc(b1-3)Gal(b1-4)GlcNAc(b1-2)[Gal(b1-4)GlcNAc(b1-3)Gal(b1-4)GlcNAc(b1-3)Gal(b1-4)GlcNAc(b1-3)Gal(b1-4)GlcNAc(b1-3)Gal(b1-4)GlcNAc(b1-6)]Man(a1-6)[Gal(b1-4)GlcNAc(b1-3)Gal(b1-4)GlcNAc(b1-3)Gal(b1-4)GlcNAc(b1-3)Gal(b1-4)GlcNAc(b1-3)Gal(b1-4)GlcNAc(b1-2)Man(a1-3)]Man(b1-4)GlcNAc(b1-4)[Fuc(a1-6)]GlcNAc
# Outline: as §1
# Gal3S(b1-4)Glc6S = molecular target: Gal3S(b1-4)Glc6S
# Outline: as §1
# Gal6S(b1-4)Glc = molecular target: Gal6S(b1-4)Glc
# Outline: as §1
# Gal6S(b1-4)GlcNAc = molecular target: Gal6S(b1-4)GlcNAc
# Outline: as §1
# [19] = molecular target: GalNAc(b1-3)Gal(a1-4)Gal(b1-4)GlcNAc
# Outline: as §1
# GalNAc(b1-3)GalNAc = molecular target: GalNAc(b1-3)GalNAc
# Outline: as §1
# [20] = molecular target: GalNAc(b1-4)GlcNAc(b1-2)Man(a1-3)[GalNAc(b1-4)GlcNAc(b1-2)Man(a1-6)]Man(b1-4)GlcNAc(b1-4)GlcNAc
# Outline: as §1
# GalNAc3S(b1-4)GlcNAc3S = molecular target: GalNAc3S(b1-4)GlcNAc3S
# Outline: as §1
# GlcA(b1-6)Gal = molecular target: GlcA(b1-6)Gal
# Outline: as §1
# [21] = molecular target: GlcA3S(b1-3)Gal(b1-4)GlcNAc(b1-3)Gal(b1-4)Glc
# Outline: as §1
# [22] = molecular target: GlcNAc(b1-2)Man(a1-3)[GlcNAc(b1-2)Man(a1-6)]Man(b1-4)GlcNAc(b1-4)[Fuc(a1-6)]GlcNAc
# Outline: as §1
binder,measurement,setting,value
"Sebin2 (Coprinopsis cinerea), A8PE78 (protein) MTTPFYAYCHNVQDDNTWRLGLVFANRSTADEWWRAISEATSSIPITKSITRVTPQYYTHDIRVWNMYNFFVDGNIKSISDKFRGRLFITLEYDRSGRGVSVFPPLHIVDHVSGNWYYIRSKTAPHLFWFYDETRNAIYASKEKRTRFKVSIRNPSPQTPKDAIMINSDDVVIHIKESLYVGVDSYLGHIIPTRAYRTFKFGELEGGAIAGIEVAENAEERCSSTFDGASLYFVGPDSSSPGEPWELV",glycan array binding signal (z-score),[1],0.911
same,glycan array binding signal (z-score),[2],-0.146
same,glycan array binding signal (z-score),[3],0.019
same,glycan array binding signal (z-score),[4],-0.116
same,glycan array binding signal (z-score),[5],4.59
same,glycan array binding signal (z-score),[6],-0.033
same,glycan array binding signal (z-score),[7],0.273
same,glycan array binding signal (z-score),[8],1.49
same,glycan array binding signal (z-score),[9],0.281
same,glycan array binding signal (z-score),Fuc(a1-4)GlcNAc,4.58
same,glycan array binding signal (z-score),Gal(a1-3)Gal(b1-3)GlcNAc,1.62
same,glycan array binding signal (z-score),[10],-0.524
same,glycan array binding signal (z-score),[11],-0.521
same,glycan array binding signal (z-score),[12],-0.222
same,glycan array binding signal (z-score),[13],1.02
same,glycan array binding signal (z-score),[14],-0.397
same,glycan array binding signal (z-score),[15],0.29
same,glycan array binding signal (z-score),[16],0.112
same,glycan array binding signal (z-score),[17],-0.131
same,glycan array binding signal (z-score),[18],0.421
same,glycan array binding signal (z-score),Gal3S(b1-4)Glc6S,0.515
same,glycan array binding signal (z-score),Gal6S(b1-4)Glc,-0.355
same,glycan array binding signal (z-score),Gal6S(b1-4)GlcNAc,-0.138
same,glycan array binding signal (z-score),[19],-0.059
same,glycan array binding signal (z-score),GalNAc(b1-3)GalNAc,-0.129
same,glycan array binding signal (z-score),[20],-0.25
same,glycan array binding signal (z-score),GalNAc3S(b1-4)GlcNAc3S,0.462
same,glycan array binding signal (z-score),GlcA(b1-6)Gal,1.12
same,glycan array binding signal (z-score),[21],1.64
same,glycan array binding signal (z-score),[22],-0.213
